The record followed here is PubChem BioAssay AID624160 (National Center for Advancing Translational Sciences (NCATS), 2012).

This is one part of the list. Records with an inconclusive call do not appear. The source made the active and inactive calls. Calls come from the whole dose curve; as a rule, active = well fitted inhibition curve with a large enough effect; inconclusive = small, poorly fitted or top-dose-only effect; inactive = no such curve, though single readings can be large or run the other way.
Potency is the fitted concentration of half-maximal effect.

In this assay the target is Histone-lysine N-methyltransferase 2A (Homo sapiens) (UniProt Q03164). The assay can be described thus: qHTS Fluorescence Polarization (FP) Assay for Inhibitors of MLL CXXC domain - DNA interaction: Fluorescein FP. Note: nearly all actives have a fitted effect of over 80% in size. The note with it: MLL CXXC-DNA binding. The text has this: The MLL (Mixed Lineage Luekemia) gene is involved in chromosomal translocation that results in either acute lymphoid leukemia (ALL) or acute myeloid leukemia (AML). Chromasomal translocation of MLL gene is responsible for the fusion of N-terminal MLL to more than 60 different partner genes in frame. Many of the MLL partner genes contain transcription activation domains or function as transcriptional activators. Despite the heterogeneity of fusion partners, the N-terminus of MLL fusion proteins always consists of the N-terminal menin binding motif and the CXXC domain. The MLL-CXXC domain specifically recognizes unmethylated CpG sequences of the HOX-A gene. Disruption of the MLL-CXXC and HOX-A gene interaction leads to down regulation of HOX-A gene expression and may potentially reverse leukemogenesis. We have miniaturized and optimized an in-vitro assay to screen for inhibitors of the MLL-CXXC domain and HOX-A DNA interaction, which could have utility in MLL fusion leukemias.
Sequence of Histone-lysine N-methyltransferase 2A (Homo sapiens) (Q03164 whole entry, looked up, the tested form may be a part): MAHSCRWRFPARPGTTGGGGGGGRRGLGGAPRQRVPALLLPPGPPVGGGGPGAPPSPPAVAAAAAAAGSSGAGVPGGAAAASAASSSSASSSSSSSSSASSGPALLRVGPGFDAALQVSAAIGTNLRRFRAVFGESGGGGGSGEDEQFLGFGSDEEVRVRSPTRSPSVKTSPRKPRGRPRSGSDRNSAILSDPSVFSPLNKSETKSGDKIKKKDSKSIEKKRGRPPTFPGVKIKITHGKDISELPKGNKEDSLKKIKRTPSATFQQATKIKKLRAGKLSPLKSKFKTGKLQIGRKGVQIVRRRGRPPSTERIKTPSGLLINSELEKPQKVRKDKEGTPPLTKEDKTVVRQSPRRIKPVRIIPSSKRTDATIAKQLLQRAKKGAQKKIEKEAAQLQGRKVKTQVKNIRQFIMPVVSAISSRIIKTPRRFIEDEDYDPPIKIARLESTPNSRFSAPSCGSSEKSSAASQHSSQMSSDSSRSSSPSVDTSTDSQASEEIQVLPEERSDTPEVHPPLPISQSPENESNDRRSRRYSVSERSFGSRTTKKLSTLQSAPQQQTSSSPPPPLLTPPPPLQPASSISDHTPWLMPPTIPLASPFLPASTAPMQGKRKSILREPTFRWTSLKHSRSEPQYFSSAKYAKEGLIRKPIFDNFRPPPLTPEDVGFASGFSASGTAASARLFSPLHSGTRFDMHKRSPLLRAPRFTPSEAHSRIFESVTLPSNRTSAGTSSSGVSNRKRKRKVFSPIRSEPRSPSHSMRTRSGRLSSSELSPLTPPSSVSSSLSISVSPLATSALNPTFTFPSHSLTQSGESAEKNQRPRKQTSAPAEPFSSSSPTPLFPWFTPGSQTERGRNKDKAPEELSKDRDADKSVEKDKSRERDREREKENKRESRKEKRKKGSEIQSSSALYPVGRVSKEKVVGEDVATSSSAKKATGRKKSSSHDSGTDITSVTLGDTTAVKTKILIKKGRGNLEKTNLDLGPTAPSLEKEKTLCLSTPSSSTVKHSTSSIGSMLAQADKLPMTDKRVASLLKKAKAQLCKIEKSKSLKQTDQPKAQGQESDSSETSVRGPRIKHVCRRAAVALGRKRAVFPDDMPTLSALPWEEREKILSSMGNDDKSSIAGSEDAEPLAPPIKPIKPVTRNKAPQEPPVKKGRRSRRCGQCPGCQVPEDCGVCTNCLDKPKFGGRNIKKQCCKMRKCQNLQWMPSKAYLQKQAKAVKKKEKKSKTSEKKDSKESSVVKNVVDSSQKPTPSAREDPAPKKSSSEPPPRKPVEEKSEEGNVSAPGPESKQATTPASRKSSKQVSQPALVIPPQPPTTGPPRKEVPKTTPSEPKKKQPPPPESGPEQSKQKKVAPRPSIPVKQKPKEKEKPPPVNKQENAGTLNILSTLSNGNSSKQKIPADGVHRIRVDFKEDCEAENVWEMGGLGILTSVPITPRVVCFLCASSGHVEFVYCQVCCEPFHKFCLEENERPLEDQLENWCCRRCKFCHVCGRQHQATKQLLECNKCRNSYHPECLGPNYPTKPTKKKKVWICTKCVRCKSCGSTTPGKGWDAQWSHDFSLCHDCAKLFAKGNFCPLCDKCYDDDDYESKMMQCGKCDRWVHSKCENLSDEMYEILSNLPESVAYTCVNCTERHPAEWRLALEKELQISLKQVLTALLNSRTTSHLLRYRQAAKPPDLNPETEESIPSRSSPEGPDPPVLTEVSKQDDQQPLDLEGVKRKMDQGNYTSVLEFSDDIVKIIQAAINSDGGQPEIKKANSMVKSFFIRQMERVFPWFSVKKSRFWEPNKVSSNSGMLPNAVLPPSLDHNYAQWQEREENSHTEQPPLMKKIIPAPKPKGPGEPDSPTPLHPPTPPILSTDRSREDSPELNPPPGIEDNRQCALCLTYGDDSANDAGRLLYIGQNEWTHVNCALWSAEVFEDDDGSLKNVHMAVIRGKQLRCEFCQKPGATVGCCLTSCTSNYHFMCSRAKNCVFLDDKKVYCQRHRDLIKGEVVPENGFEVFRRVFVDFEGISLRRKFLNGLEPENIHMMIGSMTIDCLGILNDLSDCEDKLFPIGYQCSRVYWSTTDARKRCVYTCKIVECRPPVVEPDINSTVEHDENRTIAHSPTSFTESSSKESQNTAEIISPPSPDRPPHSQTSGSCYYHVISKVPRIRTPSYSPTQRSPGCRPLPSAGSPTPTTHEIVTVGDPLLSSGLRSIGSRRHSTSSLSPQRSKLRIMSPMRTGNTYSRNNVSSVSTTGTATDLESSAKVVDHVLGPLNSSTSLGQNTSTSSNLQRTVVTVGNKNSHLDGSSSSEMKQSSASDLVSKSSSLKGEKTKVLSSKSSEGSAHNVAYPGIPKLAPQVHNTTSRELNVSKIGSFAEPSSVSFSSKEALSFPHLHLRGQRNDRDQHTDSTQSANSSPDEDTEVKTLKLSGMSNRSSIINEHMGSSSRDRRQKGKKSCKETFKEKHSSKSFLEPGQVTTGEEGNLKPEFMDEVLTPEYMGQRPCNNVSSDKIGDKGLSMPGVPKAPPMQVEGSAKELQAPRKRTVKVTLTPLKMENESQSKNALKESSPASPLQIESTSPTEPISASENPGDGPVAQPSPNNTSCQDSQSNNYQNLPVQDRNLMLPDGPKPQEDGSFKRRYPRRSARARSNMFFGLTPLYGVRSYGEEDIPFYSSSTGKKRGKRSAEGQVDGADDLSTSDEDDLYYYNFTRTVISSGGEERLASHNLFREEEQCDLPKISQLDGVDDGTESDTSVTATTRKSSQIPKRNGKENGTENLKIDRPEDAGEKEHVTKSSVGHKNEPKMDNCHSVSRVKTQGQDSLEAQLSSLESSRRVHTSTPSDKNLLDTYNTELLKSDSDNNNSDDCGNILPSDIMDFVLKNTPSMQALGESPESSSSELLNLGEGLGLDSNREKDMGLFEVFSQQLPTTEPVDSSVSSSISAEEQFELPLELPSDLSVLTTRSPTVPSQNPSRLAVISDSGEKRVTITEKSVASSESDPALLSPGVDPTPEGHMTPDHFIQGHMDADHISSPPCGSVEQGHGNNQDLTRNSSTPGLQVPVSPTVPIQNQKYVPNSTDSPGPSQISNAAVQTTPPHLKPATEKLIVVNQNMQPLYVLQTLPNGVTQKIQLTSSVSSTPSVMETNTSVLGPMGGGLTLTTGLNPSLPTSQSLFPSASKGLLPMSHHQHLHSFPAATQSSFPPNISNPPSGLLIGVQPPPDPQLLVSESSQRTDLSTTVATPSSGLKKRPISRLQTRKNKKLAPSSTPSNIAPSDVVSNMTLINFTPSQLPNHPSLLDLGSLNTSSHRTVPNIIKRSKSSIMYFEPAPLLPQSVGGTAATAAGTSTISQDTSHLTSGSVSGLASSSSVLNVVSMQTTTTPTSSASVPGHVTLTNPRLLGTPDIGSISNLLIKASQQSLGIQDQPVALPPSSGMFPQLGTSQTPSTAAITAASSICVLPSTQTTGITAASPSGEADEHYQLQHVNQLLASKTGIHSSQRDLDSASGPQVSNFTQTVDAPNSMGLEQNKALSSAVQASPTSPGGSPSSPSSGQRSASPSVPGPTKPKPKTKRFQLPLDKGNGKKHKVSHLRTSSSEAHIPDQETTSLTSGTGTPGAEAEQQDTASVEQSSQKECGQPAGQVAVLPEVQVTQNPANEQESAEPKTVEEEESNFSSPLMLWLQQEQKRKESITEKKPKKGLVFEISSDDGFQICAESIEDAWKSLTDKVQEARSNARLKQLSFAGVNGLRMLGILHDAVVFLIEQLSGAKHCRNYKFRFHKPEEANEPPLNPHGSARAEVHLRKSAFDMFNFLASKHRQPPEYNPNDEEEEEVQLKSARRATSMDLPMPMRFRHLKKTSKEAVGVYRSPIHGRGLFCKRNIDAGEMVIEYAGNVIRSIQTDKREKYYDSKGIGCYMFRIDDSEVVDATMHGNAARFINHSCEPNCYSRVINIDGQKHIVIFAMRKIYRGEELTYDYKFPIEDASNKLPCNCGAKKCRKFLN
This is a hit validation assay that tests this hits identified in the primary screen in this secondary screen, using flurescein FP as a read-out.
NIH Molecular Libraries Probe Production Network [MLPCN]
NIH Chemical Genomics Center [NCGC]
PI Name: John Bushweller, University of Virgina
The affinity purified MLL-CXXC domain, unlabeled HOX-A9 DNA strand, fluorescein (FLSN) labeled HOX-A9 DNA strand were kindly supplied by the laboratory of Dr. John Bushweller, University of Virginia. All reagents were stored in single use aliquots at -80C.
Assay buffer: 50 mM TRIS-HCl pH 7.5, 50 mM NaCl, 1 mM DTT. Add 0.05% BSA prior to reaction setup.
1.Dispense 1 ul of a 7 uM MLL-CXXC solution prepared in assay buffer into column 1-48.
2.Transfer 23 nl of compounds and unlabeled HOX-A9 per well.
3.Incubate for 5 minutes at ambient.
4.Dispense 1ul of a 50 nM FLSN-HOX-A9 solution prepared in assay buffer into columns 1-48
5.Centrifuge for 30 seconds at 1000 RPM.
6.Incubate for 30 minutes at ambient.
7.Read using the Envision reader fluorescent polarization protocol.
For orientation: Quantitative high-throughput screening tests each substance at several concentrations.
With `COc1ccc(S(=O)(=O)/N=C2\C=C(NS(=O)(=O)c3ccccc3)C(=O)c3ccccc32)cc1`, the Potency is 50.3 µM (active). Turning to `CCOC(=O)/C(N=Nc1cc(C(=O)O)cc(C(=O)O)c1)=C(\O)CCl`, the Potency was 6.33 µM (active). Turning to `COc1cc(/C=C2/C(=O)NN(c3ccc(F)cc3)C2=O)cc([N+](=O)[O-])c1O`, the Potency was 71.1 µM (active). The value for `COc1ccc(-c2onc3ccc(C(C)=O)cc23)cc1` was 10 µM (active). The value for `O=C1NN(c2ccccc2)C(=O)/C1=C/c1ccc(-c2cccc(C(=O)O)c2)o1` was 100 µM (active).
